# FMDV antiviral: blocks foot and mouth disease virus; Potency, µM (highest dose often 57.9 µM), without a hit: top-dose activity change, negative = inhibition, most hits filed as inhibitors; FMDV antiviral cell-based qHTS; actives 1.2% (n = 410,000); calls by dose curve; tested in HEK293T cells; further: read-out not given here; potency means the concentration at half of the fitted maximal effect; nearly all actives have a fitted effect of over 45% in size
# Marburg entry inh: inhibitors of Marburg virus binding or cell entry; actives 1.8% (n = 300,000); Marburg virus pseudotyped entry inhibition, cell reporter; Potency, µM (series often up to 37.8 µM), inactives show at the top dose activity change, negative = inhibition, hits mostly inhibitors; calls by dose curve; tested in HEK293 cells; further: potency means the concentration at half of the fitted maximal effect
# Vaccinia mCherry: vaccinia inhibition (mCherry reporter); Vaccinia virus mCherry reporter infection, fluorescence; Potency, µM (top dose mostly 36.5 µM), for inactives: at the top dose activity change, negative = inhibition, usual class: inhibitors; actives 0.63% (n = 310,000); calls by dose curve; tested in A549 cells; further: potency means the concentration at half of the fitted maximal effect; nearly all actives have a fitted effect of over 35% in size
# Vaccinia Venus: inhibitors of vaccinia virus (Venus reporter). Vaccinia virus Venus reporter expression, fluorescence. Potency, µM (series often up to 36.5 µM), for inactives: at the top dose activity change, negative = inhibition, most hits filed as inhibitors. actives 0.46% (n = 330,000); calls by dose curve; tested in A549 cells; further: potency means the concentration at half of the fitted maximal effect; nearly all actives have a fitted effect of over 30% in size
# HCMV inh: inhibitors of human cytomegalovirus; actives 4.5% (n = 410,000); HFF cells, HCMV-luciferase reporter, 72 h; hits give low values; activity change, negative = inhibition, % at 57.5 µM; in the data active means activity change below about -60%; inconclusive means no clear call, values can overlap the other calls; inactive means above about -39%
#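 Two compound doses tested in HFFs infected with HCMV-luciferase, MOI 1 PFU/cell, 72 h at 37C. Lysate luminescence read with OneGlo; data normalized against buffer-only and 10uM Salinomycin inhibitor controls.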
# Lassa entry inh: blocks Lassa virus binding to or entry into cells. AID 540256. Potency, µM (top dose mostly 37.9 µM), for inactives: top-dose activity change, negative = inhibition, hits mostly inhibitors. actives 1.2% (n = 300,000). Lassa virus pseudotype entry inhibition, cell reporter; calls by dose curve; tested in HEK293 cells; further: potency means the concentration at half of the fitted maximal effect; nearly all actives have a fitted effect of over 50% in size
# An asterisk follows results filed as active; i = inactive; ? = inconclusive; nt = not tested or not shown; ! = repeats disagree; [ ] = dose if it differs, or a comment. Only some compounds are listed: those with a hit (about 6.5% of all), similar ones and a draw of the others. On the % scale 0 is the no-effect control and ±100 the full control effect.
SMILES,FMDV antiviral,Marburg entry inh,Vaccinia mCherry,Vaccinia Venus,HCMV inh,Lassa entry inh
COc1ccc(CN(C)C(=O)c2cccc(NC(=O)CC3SC(N4CCCCC4)=NC3=O)c2)c(OC)c1 (centres undefined),20µM*,10µM*,?,-22%,-77*,7.1µM*
CCc1cccc(CC)c1N1C(=O)C2=C(SCCCS2)C1=O,?,nt,-9%,-13%,?,nt
COc1ccc(CCN(C)Cc2ccc(C(=O)Nc3ccccc3)cc2)cc1OC,-25%,?,i,-27%,-73*,?
CS(=O)(=O)Nc1ccc(-c2cnc3cccnn23)cc1,1%,nt,-2%,-8%,-64*,nt
COc1cc(-c2cc(-c3ccccc3)nc(SCC(=O)Nc3nccs3)c2C#N)cc(OC)c1OC,-2%,-27%,nt,2%,16,-4%
Fc1cccc(Cl)c1-c1nnc2ccc3ccccc3n12,-8%,nt,nt,nt,-84*,nt
Cc1nc(-n2nc(C)c(Cc3ccc(Cl)cc3)c2C)sc1C(=O)N1CCC(C)CC1,?,10%[46.1 µM],-24%,-24%,-18,5%[46.1 µM]
O=C(CC1CS(=O)(=O)CC1CC(=O)Nc1ccc2c(c1)OCCO2)Nc1ccc2c(c1)OCCO2 (centres undefined),?,nt,nt,nt,-81*,nt
O=C(Cn1cnc2c(nnn2Cc2ccc(Cl)cc2)c1=O)c1ccccc1,-10%,nt,56%,11%,-71*,nt
CC(O)(COc1ccccc1)c1ccc2c(c1)CN(Cc1ccccn1)CCO2 (centres undefined),-4%,nt,-9%,-5%,nt,nt
O=C(NCc1ccc2c(c1)OCO2)Nc1ccc([N+](=O)[O-])cc1,1%,2%[46.1 µM],-6%,-11%,-61*,-9%[46.1 µM]
CCOC(=O)N1CCN(C(=O)COC(=O)c2cc(Cl)c(O)c(Cl)c2)CC1,0%,6%[46.1 µM],i,-1%,-73*,-20%
COc1cccc(-n2cc(C(=O)Nc3ccccc3C(N)=O)c3ccccc3c2=O)c1,-24%,nt,-19%,-10%,-80*,6%[46.1 µM]
CCCCC12CN3CC(C)(CN(C1)C3c1c(C)[nH]c(=O)[nH]c1=O)C2=O (centres undefined),-6%,2%[46.1 µM],6%,1%,3,14%[46.1 µM]
CCc1nc(C)cn1S(=O)(=O)c1cc(C)c(OC)c(C)c1C,-28%,?,-21%,?,-76*,?
CCCCCCCCn1sccc1=O,28µM*,nt,-12%,-15%,-2,nt
O=C(Nc1ccccc1)c1cccn(Cc2ccccc2)c1=O,3%,?,i,-9%,-31,?
O=C(CN1CCN(Cc2ccc(Cl)cc2)CC1)N/N=C/c1cccs1,?,2%,-20%,-10%,-21,5%
CCCNC(=O)CNC(=O)c1ccccc1OCC(=O)Nc1ccc(Br)cc1,nt,nt,-11%,-14%,nt,nt
Cc1ccnc2ccc(N)cc12,nt,nt,-15%,-7%,nt,nt
O=C(Nc1ccc(Cl)cc1)N[C@H]1CC[C@@]23CCCN2C(=O)CCC[C@H]3C1Cc1ccccc1 (some centres undefined),nt,nt,nt,nt,16,nt
CC(C)S(=O)(=O)NC(=O)C1(C)CCN1C(=O)Cc1ccccc1Cl (centres undefined),-19%,nt,-10%,3%,-9,nt
CC(C)(C)SCCNC(=O)c1ccccc1,19%,-4%,nt,?,119,?
CSCCC(NC(=O)c1ccc(Cl)cc1Cl)C(=O)N1CCN(C(=O)c2ccccc2)CC1 (centres undefined),-14%,nt,nt,nt,0,nt
CCN1C(=O)C(=O)N(CC(=O)N2CCC(C)Sc3ccccc32)C1=O (centres undefined),-10%,nt,nt,nt,-29,nt
SMILES,FMDV antiviral,Marburg entry inh,Vaccinia mCherry,Vaccinia Venus,HCMV inh,Lassa entry inh
O=C(NCc1ccc(F)cc1)C1CCCN1C(=O)Nc1ccc(Cl)cc1 (centres undefined),32%,nt,nt,nt,-19,nt
O=S(=O)(c1cc(F)ccc1F)N1CCN(c2ccccn2)CC1,-20%,nt,nt,nt,-8,nt
CCC(C)[C@H]1CNC(=S)N1CCC12CC3CC(CC(C3)C1)C2 (some centres undefined),13%,nt,-1%,-19%,-79*,nt
COc1cccc(N2CCN(C(=O)c3cnn(-c4ccccc4Cl)c3C3CCN(C(=O)OC(C)(C)C)CC3)CC2)c1,-15%,nt,-13%,-5%,9,?
CC(C)(C)c1ccc(Oc2ccc(N)cn2)cc1,?,nt,nt,nt,-72*,nt
Cc1cc(C)n(-c2ccc(NC(=O)C3CCN(Cc4cnc(C)s4)CC3)cc2)n1,-28%,-4%,-2%,-11%,-60*,-4%
C/C(=N\NC(=O)CNc1cccc(C)c1)c1ccc(Br)s1,9%,7%,-6%,-20%,-62*,-19%
COc1cc(Br)cc(/C=C/c2ccc3cccc(O)c3n2)c1O,0%,nt,nt,nt,-26,nt
CCOc1cc(S(=O)(=O)NCc2ccncc2)ccc1Cl,-10%,?,i,-18%,-84*,?
N#C/C(=C\c1ccccc1)c1ccccn1,53%,nt,nt,nt,2,nt
CCOc1ccc(N(CC(=O)NC2CC3CCC2C3)S(=O)(=O)c2ccccc2)cc1 (centres undefined),36%,?,-24%,-19%,-39,10µM*
COc1ccc(N=C2S/C(=C\c3cc(C)n(C)c3C)C(=O)N2C)cc1,-14%,?,nt,-29%,-8,4.5µM*
O=C(C[n+]1ccccc1Cl)c1ccc(I)cc1,nt,nt,-19%,-13%,nt,nt
Cc1onc(-c2ccccc2)c1C(=O)OCC(=O)Nc1ccc(C#N)cc1,-26%,nt,nt,nt,-40,nt
O=C(NC1CCCC1)C(c1ccccc1)n1c(Cc2cc(F)cc(F)c2)nc2ccccc21 (centres undefined),-13%,nt,-8%,-6%,-26,nt
Cc1cc(/C=C2\C(=O)NC(=O)N(c3ccc(Cl)cc3)C2=O)c(C)n1-c1sc2c(c1C#N)CCCC2,-10%,1%,0%,-2%,33,nt
NS(=O)(=O)c1ccc(NC(=S)Nc2ccc(S(=O)(=O)N3CCCC3)cc2)cc1,36%,1%[46.1 µM],-13%,-4%,-32,-9%[46.1 µM]
COc1ccc(NS(=O)(=O)c2ccc(N3CCOCC3)c(N)c2)cc1,?,nt,nt,nt,-70*,nt
C/C=C/c1ccc(OCCCCN2C(=O)NC(C)(C)C2=O)c(OC)c1,-13%,?,-4%,-27%,-29,18µM*
CCN1CC2=C(OC(N)=C(C#N)C2c2cccs2)/C(=C/c2cccs2)C1 (centres undefined),28µM*,?,i,-20%,2,?
CC(=O)[C@@]1(O)CC[C@H]2[C@@H]3CCC4=CC(=O)CC[C@]4(C)[C@H]3CC[C@@]21C,?,18%,i,-15%,28,21µM*!
COc1ccc(NC(=O)N(C)C[C@H]2Oc3c(NC(=O)c4nc5ccccc5s4)cccc3C(=O)N([C@@H](C)CO)C[C@H]2C)cc1,-14%,nt,-10%,?,-103*,nt

# Assay outcomes: PubChem BioAssay, National Center for Advancing Translational Sciences (NCATS)
